PLK1 PBD inh – PLK1 (human) polo-box domain binding inhibition; P53350; Plk1 PBD binding of FITC phosphopeptide, fluorescence polarization; Potency, µM, for the others: max response, negative = inhibition, actives largely listed as inhibitors; hit rate 2.8% among 360,000; AID 720504; note: series mostly up to about 57 µM; % is set by controls: 0 for no effect and ±100 for the full control effect; nearly all actives have a fitted effect of over 65% in size
JMJD2A Tudor – blocks the human JMJD2A Tudor domain | O75164 | Potency, µM (highest dose often 114 µM), without a hit: at the highest dose activity change, negative = inhibition, hits mostly inhibitors | AID 504339 | AlphaScreen JMJD2A-Tudor / H3K4me3 peptide binding | hit rate 4.4% among 390,000; note: % is set by controls: 0 for no effect and ±100 for the full control effect; nearly all actives have a fitted effect of over 50% in size
HP1b chromo inh – blocks HP1-beta chromodomain binding to methylated histone tails | AlphaScreen HP1-beta / biotin-H3K9me3 peptide binding | Potency, µM (highest dose often 114 µM), without a hit: at the top dose activity change, negative = inhibition, usual class: inhibitors | hit rate 0.56% among 390,000 | AID 540317; note: nearly all actives have a fitted effect of over 70% in size
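Compound inhibition of the preformed complex between 50 nM HP1-beta and 50 nM biotinylated H3K9me3 peptide was read by AlphaScreen. Buffer was PBS pH 7.4 with 0.01% Tween-20. Incubations ran 30 min at room temperature, with 10 ug/mL donor/acceptor beads.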
G9a block – inhibitors of human histone lysine methyltransferase G9a. G9a H3K9 monomethylation, AlphaScreen, 2 h. Potency, µM (doses to about 102 µM), inactives show top-dose activity, negative = inhibition, most hits filed as inhibitors. hit rate 8.8% among 350,000. AID 504332; note: % is set by controls: 0 for no effect and ±100 for the full control effect; nearly all actives have a fitted effect of over 75% in size
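G9a (20 nM) was preincubated 15 min with compound, then reacted 2 h at room temperature with 500 nM biotin-H3K9 peptide and 20 µM SAM. Monomethyl-H3K9 detected by AlphaScreen using anti-H3K9me1 antibody.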
Sfp PPTase inh – blocks B. subtilis Sfp PPTase activity. Q9F4F7. Biochemical Sfp PPTase activity, qHTS. Potency, µM, without a hit: largest response in the series, negative = inhibition, actives largely listed as inhibitors. hit rate 3.5% among 310,000;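 note: the enzyme is Sfp with the accession as filed and its product quenches rhodamine fluorescence; 0% = enzyme reaction without inhibitor and -100% = no enzyme wells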
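Step 1, compound plus 15 nM Sfp-PPTase, 15 min, room temperature. Step 2, add rhodamine-CoA (5 uM) and BHQ-2-YbbR (12.5 uM). Step 3, read 525/598 nm fluorescence at 0 and 30 min.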
BAZ2B inh – inhibitors of human BAZ2B bromodomain; Q9UIF8; AlphaScreen BAZ2B-H3K14Ac peptide displacement; Potency, µM (highest dose often 114 µM), without a hit: top-dose activity change, negative = inhibition, most hits filed as inhibitors; hit rate 4.4% among 360,000; AID 504333; note: % is set by controls: 0 for no effect and ±100 for the full control effect; nearly all actives have a fitted effect of over 60% in size
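In this displacement format the biotinylated H3(5-23) peptide acetylated at Lys14 serves as ligand at 50 nM, with BAZ2B at 50 nM in PBS pH 7.4 containing 0.01% Tween-20. Donor and acceptor beads are 10 ug/mL final.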
The depositor's hits bear a star; ? = inconclusive; . = not tested or not shown; ! = repeats disagree; [ ] = dose if it differs, or a comment. In the library only some 12% were active in any assay of this set; here they are far more common. Calls come from the whole dose curve; as a rule, active = well fitted curve in the direction sought with a large enough effect; inconclusive = small, poorly fitted or top-dose-only effect, or another doubt; inactive = no such curve, though single readings can be large; an effect the other way counts as inactive or inconclusive. Potency is the fitted concentration of half-maximal effect.

SMILES	PLK1 PBD inh	JMJD2A Tudor	HP1b chromo inh	G9a block	Sfp PPTase inh	BAZ2B inh
NC(=O)c1ccc(NC(=O)CSC2=Nc3ccccc3C3CC=NN23)cc1 (stereo unspecified)	-25%	-8%	30%	13µM*	6%	6%
CCc1nc2c(OCc3cccc(Cl)c3)cccn2c1N(C)C(=O)c1ccco1	0%	.	.	.	.	.
Cc1ccc(/C(CSc2nccn2-c2ncc(C(F)(F)F)cc2Cl)=N\O)cc1	-3%	-22%	18%	6%[59 µM]	0%	-15%
COc1ccccc1N(Cc1ccccc1)S(=O)(=O)c1cccc(C(=O)Nc2cccc(C)n2)c1	-10%	-26%	16%	-11%	17%	-24%
CCOC(=O)N1CCC(N(CCN(C)C)C(=S)Nc2cc(Cl)cc(Cl)c2)CC1	-8%	-6%	31%	?	-24%	79µM*
CCn1c(C)c2c([n+]1CC)CC(C)(C)CC2=O	-6%	32µM*	-3%	16µM*	-10%	7%
CC(CNC(=O)Cn1ccc2cc(S(=O)(=O)N3CCCCC3)ccc21)c1ccccc1 (stereo unspecified)	.	-18%	4%	-3%[59 µM]	.	-18%
CC(C)C[C@H](NC(=O)[C@H](CC(C)C)NC(=O)[C@H](Cc1ccccc1)NC(=O)[C@@H](N)CO)C(=O)N[C@@H](CCCN=C(N)N)C(=O)N[C@@H](CC(N)=O)C(=O)O	.	.	.	.	-5%	.
CCc1ccccc1S(=O)(=O)Cc1ccc(C(=O)NCCc2ccc(Cl)cc2)o1	.	-13%	39%	12%[59 µM]	.	-5%
CCOc1ccc(N/C=C/C(=O)c2ccccc2)c([N+](=O)[O-])c1	-5%	?	?	8.9µM*	-2%	?
CC1CCc2c(sc(NC(=O)c3ccccc3)c2C(=O)Nc2ccccc2)C1 (stereo unspecified)	.	5%	29%	-7%[59 µM]	.	1%
O=C(O)c1cccc(-c2ccc3c(c2)OCO3)c1	-1%	-10%	46%	-11%	11%	-10%
Cc1onc(-c2ccccc2)c1C(=O)NC(=S)NNC(=O)c1ccccc1O	-18%	79µM*	-6%	-4%[59 µM]	14%	35µM*
COc1ccc(C2C(C(C)=O)=C(O)C(=O)N2c2cccnc2)c(OC)c1 (stereo unspecified)	-4%	25µM*	16%	-3%[59 µM]	6%	?
COc1ccccc1Cn1c(CNS(=O)(=O)c2ccccc2Cl)nc2cccnc21	.	-9%	27%[57 µM]	40%[59 µM]	.	-13%
Cc1cc(C)c(NC(=O)CSc2nnc(Cc3cccn3C)n2-c2ccc(F)cc2)c(C)c1	-9%	?	-17%	45µM*	50µM*	?
CCOC(=O)c1c(-c2ccccc2)csc1NC(=O)/C(C#N)=C/c1ccc(O)c(OC)c1	25%	-32%	?	40µM*	?	?
CNC[C@H]1Oc2ccc(NC(=O)Cc3cn(C)c4ccccc34)cc2CC(=O)N([C@@H](C)CO)C[C@H]1C	-2%	?	25%	.	.	.
Cc1ccc(CNC(=O)CCc2nnc(Cc3ccc(-c4ccccc4)cc3)o2)o1	-23%	-12%	12%	-7%	22µM*	-27%
COC(=O)c1c[nH]n2c(=O)c(Cl)c(C)nc12	-3%	-26%	13%	-10%	20%	-6%
CCCc1c(C)nc2ccc(OC)cc2c1SCCC(=O)O	?	-15%	27%	24%[59 µM]	14%	-5%
COc1cc2c(cc1OC)CN(C(C)C(=O)N1CCc3ccccc31)CC2 (stereo unspecified)	0%	-16%	6%	?	?	56µM*
O=C1CC(NCC2CCCO2)C(=O)N1c1ccc(F)cc1 (stereo unspecified)	2%	-18%	24%	50µM*	-16%	-8%
COc1ccc(-c2nc(N)c(C#N)c(-c3cccnc3)c2C)cc1	-10%	-7%	38%	-7%	26%	3%
Cc1ccc(OCCNC(=O)Cc2ccc(F)cc2)cc1	-1%	4%	43%	11%	5%	-6%
SMILES	PLK1 PBD inh	JMJD2A Tudor	HP1b chromo inh	G9a block	Sfp PPTase inh	BAZ2B inh
CCCN(CCC)C(=O)c1ccc2c(=O)n(Cc3ccco3)c(=S)[nH]c2c1	-9%	-36%	1%	?	13µM*	-35%
C=CCn1c(=O)c2ccccc2n2c(SCc3nc4ccccc4s3)nnc12	-1%	-5%	52%	13µM*	19%	-14%
C=CCn1c(C)cc(C(=O)COC(=O)c2ccc3c(c2)NC(=O)CS3)c1C	?	?	?	20µM*	56µM*	?
OC(COC(c1ccc(F)cc1)c1ccc(F)cc1)CN1CCc2ccccc2C1 (stereo unspecified)	-1%	18µM*	?	4.5µM*	-19%	45µM*
CCOC(=O)c1c(C)[nH]c(C)c1C(=O)COC(=O)C1CCCN1S(=O)(=O)c1ccccc1F (stereo unspecified)	-1%	-25%	-8%	50µM*	1%	?
CCN(CC)C(=O)CSc1n[nH]c(=O)n1CCc1ccccc1	-10%	-11%	10%	5%	1%	5%
CCC(c1n[nH]c(=S)n1-c1ccccc1)N(C)C (stereo unspecified)	-4%	32µM*	26%	8.9µM*	-8%	-23%
Cc1ccc2[nH]c(C)c(CCNC(=O)c3c(N)no[n+]3[O-])c2c1	0%	50µM*	71µM*	?	-7%	?
COc1cc(/C=N/NC(=O)C(=O)N2CCCCCC2)ccc1O	3%	-7%	28%	.	9%	-2%
CCOc1ccc(NC(=O)c2ccccc2SC)cc1	19µM*	-18%[11.4 µM]	6%	10%	8%	16%
CCSc1ccccc1C(=O)n1nnc2ccccc21	5.6µM*	66%	97%	-7%[59 µM]	?	35%
C/C=C/C(=O)Nc1cccc(C2=NOC3(C2)C[C@H](C(N)=O)N(C(=O)/C=C/C)C3)c1 (stereo partly specified)	-12%	-15%	23%	-3%[59 µM]	9%	0%
COC(=O)COc1ccc2c(=O)c(Oc3ccccc3)c(C)oc2c1	-7%	-13%	19%	?	9%	-4%
O=C1c2ccccc2C(=O)c2c(NCc3cccnc3)cccc21	-9%	?	?	?	-6%	15%[57.1 µM]
CCCCCCN1C=CC=C/C1=C/C=C(C#N)C#N	?	?	-23%	45µM*	?	25µM*
CCOC(=O)C1=C(C)NC(=O)NC1c1ccc([N+](=O)[O-])o1 (stereo unspecified)	-1%	3%	57%	1%[59 µM]	7%	0%
COc1ccc(N2CCN(C(=O)NCc3ccc(C)cc3)CC2)cc1	0%	-6%	16%	40µM*	18%	-25%
COc1cc(OC)c(NC2=C(c3ccc(C(F)(F)F)cc3)C(=O)c3ccccc32)cc1Cl	.	20µM*	?	?	.	?
COc1ccc(/C=N/NC(=O)c2cc(O)c(O)c(O)c2)cc1Cn1cc([N+](=O)[O-])cn1	?	10µM*	?	14µM*	-121%	10µM*
O=C1CCCC2=C1C1(CCOCC1)N=C(Nc1nc3ccccc3o1)N2	.	-23%	.	.	.	.
CN(CC(=O)Nc1ccccc1Br)CC(=O)NC(c1ccccc1)c1ccccc1	-7%	-19%	3%	-23%	.	?
